Measurements reported in PubChem BioAssay AID2280 (The Scripps Research Institute Molecular Screening Center, 2010).
Values joined by “and” are separate entries in the source; they are usually repeats but may differ in a detail not shown here. Equal values may be shown once. Hit rate of the full screen: of about 320,000 compounds, about 1,400 (0.44%) were called active.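 Rule for the calls: active = percent inhibition above a per-plate cutoff, the plate mean of test compounds plus 3 SD (cut at about 30% in these data); inactive = the rest.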 The entries come from a sample that favours actives as a whole. Where a structure was tested more than once in an assay, its records may differ in their call.

Molecular target: Female germline-specific tumor suppressor gld-1 (Caenorhabditis elegans) (UniProt Q17339)
Sequence (Q17339 whole entry, looked up): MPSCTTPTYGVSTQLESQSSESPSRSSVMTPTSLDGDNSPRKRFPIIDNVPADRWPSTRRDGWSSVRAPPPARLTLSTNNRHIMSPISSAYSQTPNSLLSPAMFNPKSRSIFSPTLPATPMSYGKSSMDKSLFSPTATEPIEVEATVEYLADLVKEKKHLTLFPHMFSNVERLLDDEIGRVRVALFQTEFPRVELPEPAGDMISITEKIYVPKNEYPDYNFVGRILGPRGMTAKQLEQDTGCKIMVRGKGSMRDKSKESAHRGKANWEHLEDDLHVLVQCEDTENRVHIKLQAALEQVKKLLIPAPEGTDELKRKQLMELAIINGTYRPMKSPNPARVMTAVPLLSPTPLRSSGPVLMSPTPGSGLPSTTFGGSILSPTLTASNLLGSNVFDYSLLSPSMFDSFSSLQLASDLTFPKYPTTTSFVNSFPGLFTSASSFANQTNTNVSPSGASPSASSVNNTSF
Assay: GLD-1/TGE RNA complex disruptors, primary screen, biochemical, fluorescence polarization (AID 2280);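 note: 0% = DMSO wells with GLD-1 and probe and 100% = wells lacking GLD-1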
Details: purified GLD-1 + fluorescein TGE RNA, at 5.96 µM, stronger effect = higher value

SMILES	inhibition
O=C(Cc1ccc(S(=O)(=O)N2CCOCC2)s1)N1CCN(c2ccc(C(F)(F)F)cc2[N+](=O)[O-])CC1	8.86% (inactive)
CN(C)/C=C(/C(=O)c1ccc(F)cc1)S(=O)(=O)c1ccc(F)cc1	3.44% (inactive)
O=C1NC[C@@H](c2ccccc2)OC(=O)[C@H](Cc2ccc(F)cc2)CC/C=C/C[C@H]1CC(=O)N(CCO)Cc1ccccc1	3.17% (inactive)
CN(Cc1ccc(F)cc1)C(=O)CN1C(=O)c2ccccc2S1(=O)=O	-0.45% (inactive)
O=C(CCN1CCc2ccccc2C(O)(c2ccccc2)C1)c1ccc2c(c1)OCCO2 (centres undefined)	8.71% (inactive)
O=C(Nc1cccc(F)c1)[C@@H]1CCCN1	4.36% (inactive)
O=C(NCCSCc1ccccc1)c1ccc(Cl)c(S(=O)(=O)N2CCOCC2)c1	7.47% (inactive)
O=[N+]([O-])/C=C/c1ccc2c(ccn2Cc2ccccc2)c1	7.04% (inactive)
O=C(COC(=O)c1cccc(Br)c1)Nc1cccc2c1C(=O)c1ccccc1C2=O	7.63% (inactive)
CCOC(=O)CN(C)S(=O)(=O)c1ccc(-c2cc(C(=O)OC)sc2C(F)(F)F)cc1	9.97% (inactive)
Cc1cc(C)c(S(=O)(=O)N2CCCC2CNC(=O)c2ccc3c(c2)OCO3)c(C)c1 (centres undefined)	-0.56% (inactive)
COC(=O)[C@H]1[C@H]2C[C@H]3c4[nH]c5ccccc5c4CCN3C[C@@H]2CC[C@@H]1O	8.5% (inactive) and 48.8% (active)
COc1ccc(Cl)cc1NC(=O)COC(=O)c1ccc(Br)o1	-3.63% (inactive)
CCn1c(=S)[nH]c2sc3c(c2c1=O)CCCCC3	-5.76% (inactive)
NS(=O)(=O)c1ccc(N=Nc2c(O)[nH]c3ccc(Br)cc23)cc1	15.6% (inactive)
CC1CC(C)CN(S(=O)(=O)c2cccc(C(=O)N3C(=O)c4cccc(N)c4C3=O)c2)C1 (centres undefined)	31.4% (active)
OC1CN=C2Sc3ccccc3N2C1 (centres undefined)	12.5% (inactive)
COc1cc(C2C(C(=O)c3ccco3)=C(O)C(=O)N2c2cc(C)on2)ccc1OCc1ccccc1 (centres undefined)	-1.87% (inactive)
O=C1c2ccccc2C(=O)c2c1cccc2N1CCN(Cc2ccccc2)CC1	0.8% (inactive)
NC(=O)c1ccc(-c2csnn2)cc1	-0.25% (inactive)

SMILES	inhibition
COCCNC(=O)Nc1ccc2nc(-c3ccco3)c(-c3ccco3)nc2c1	69.3% (active)
O=S(=O)(NCc1cccnc1)c1ccc(Br)s1	2.39% (inactive)
CNS(=O)(=O)c1ccc(NC(=O)C2CC(=O)N(c3ccc(Cl)cc3)C2)cc1 (centres undefined)	1.34% (inactive)
COC(=O)c1sccc1NN1C(=O)c2ccccc2C1=O	4.27% (inactive)
CCOc1ccc(C(=O)NC2CCN(C(=O)Nc3ccccc3OC)CC2)cc1	0.46% (inactive)
CC(C)(C)NC(=O)CN1CCC(NC(=O)C23CC4CC(CC(C4)C2)C3)CC1	-2.46% (inactive)
O=C(O)CCn1c(Cc2ccccc2)nc2ccccc21	-2.47% (inactive)
CCOc1cc(/C=C2/N=C(c3ccc(C(C)(C)C)cc3)OC2=O)cc(Cl)c1OS(C)(=O)=O	4.12% (inactive)
CCN1CCN(c2ccc(S(=O)(=O)N3CCCCC3)cc2NC(=O)Cc2c(Cl)cccc2Cl)CC1	-0.26% (inactive)
COc1cc(S(=O)(=O)N2CCN(C(=O)C3CC3)CC2)ccc1NC(C)=O	3.97% (inactive)
CCCCCCCCc1c(O)nc(-n2[nH]c(C)c(CCO)c2=O)[nH]c1=O	3.56% (inactive)
Cc1cc2ccccc2n1CCC(=O)O	50.2% (active)
C=CCSc1nnc(N2C(=O)C(O)=C(C(=O)c3ccco3)C2c2ccc(F)cc2)s1 (centres undefined)	44.5% (active)
O=C(COC(=O)c1ccccc1C(=O)N1CCN(c2ccccc2)CC1)NCc1ccccc1	55.9% (active)
CCOc1cc(C2C(C(=O)OC)=CN(C3CCCC3)C=C2C(=O)OC)cc(Br)c1O	44.7% (active)
C=CCSc1nnc2c(n1)-c1cccc3cccc-2c13	-2.48% (inactive)
Cc1cc(NC(=O)CSc2nc3c(cc2C#N)CCCCC3)no1	6.13% (inactive)
COC(=O)CCCC1=CC2=CC(=O)C(C)(OC(=O)c3cccs3)C(=O)C2=CN1CC(C)C (centres undefined)	5.88% (inactive)
CCOC(=O)N1CCN(c2cc(C)c([N+](=O)[O-])cc2F)CC1	-3.69% (inactive)
C=CCSc1nc2c(c(=O)[nH]c(=O)n2C)n1Cc1ccccc1	-0.99% (inactive)

SMILES	inhibition
CC(Sc1nnc(-c2cccs2)n1C1CC1)C(=O)NCC1CCCO1 (centres undefined)	-1.09% (inactive)
CCN(CC(=O)Nc1ccccc1OC)C(=O)Cn1cnc2ccccc2c1=O	4.15% (inactive)
Cc1ccc(Cn2nnc3c(=O)[nH]c(C4CCN(S(=O)(=O)/C=C/c5ccccc5)CC4)nc32)cc1	1.59% (inactive)
CC[C@]1(O)C[C@@H]2CN(CCc3c([nH]c4ccccc34)[C@@](C(=O)OC)(c3cc4c(cc3OC)N(C)[C@H]3[C@@](O)(C(=O)OC)[C@H](OC(C)=O)[C@]5(CC)C=CCN6CC[C@]43[C@@H]65)C2)C1	35.9% (active)
CC(=O)c1c(C)[nH]c(C(=O)CN2C(=O)NC(C)(C)C2=O)c1C	1.35% (inactive)
CC(=O)N1CCN(S(=O)(=O)c2cccc(C(=O)NC3CCC(C)CC3)c2)CC1 (centres undefined)	1.54% (inactive)
CCCn1c(O)c(CN2CCCC(C)C2)c(C)c(C#N)c1=O (centres undefined)	41.2% (active)
CCN(c1ccc2c(c1)OCO2)S(=O)(=O)c1cc(Br)cc2c1N(C(=O)C1CC1)CC2	2.82% (inactive)
CCCC1OC23CCCCC2C(C#N)(C#N)C1(C#N)C(=N)O3 (centres undefined)	63.5% (active)
COc1ccc(NS(=O)(=O)c2ccc(F)cc2F)cn1	-1.42% (inactive)
COc1ccc(C2C(C#N)=C(N)N(c3ncn[nH]3)C3=C2C(=O)CCC3)cc1 (centres undefined)	2.28% (inactive)
O=C(NCc1ccccn1)c1ccc2nc(-c3ccco3)c(-c3ccco3)nc2c1	20.3% (inactive)
O=S(=O)([N-]c1nc2ccccc2nc1-[n+]1ccc(Cc2ccccc2)cc1)c1ccc(Br)s1	94.1% (active)
COc1ccc(NC(=O)CN(C)C(=O)c2cc(-c3ccc(C)o3)nc3ccccc23)cc1	1.85% (inactive)
CC1(OC(=O)C2CCCC2)C(=O)C=C2C=C(c3ccc(C#N)cc3)OC=C2C1=O (centres undefined)	17.8% (inactive)
Cc1ccc(NC(=O)c2ccc(Cl)nc2)cc1S(=O)(=O)N1CCOCC1	-0.28% (inactive)
Nc1nonc1-c1nc2ccccc2n1Cc1ccc(F)cc1	1.28% (inactive)
C1=C(N2CCOCC2)/C(=C/c2nc3ccccc3[nH]2)CC1	72.7% (active)
O=C(Cn1cnc2ccccc21)Nc1ccccc1-c1ccccc1	1.53% (inactive)
